Only some compounds are listed: those with a hit (about 1.1% of all), similar ones and a draw of the others.
HSV augment = increases HSV replication in cells. actives 0.005% (n = 220,000). maximum fold increase. HSV replication augmentation in cells, fold increase; in the data active = maximum fold increase above about 1.5; inconclusive = no clear call, values can overlap the other calls; tested in PC3 cells
HMGR II inh = blocks class II HMG-CoA reductase of Enterococcus faecalis; purified E. faecalis HMGR, NADPH absorbance 340 nm kinetic; inhibition, % at 10 µM; actives 0.41% (n = 190,000);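 active = inhibition above a set limit, the median over all tested compounds plus 3 SD, cut at about 9.5% in these data; inconclusive = no clear call, values can overlap the other calls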;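 note: enzyme runs in reverse so mevalonate oxidation gives rising NADPH absorbance; 0% = complete reaction with DMSO and 100% = background rate lacking mevalonate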
INS promoter inh = TRM-6 insulin promoter activity inhibition; TRM-6 cells (human fetal islet line), insulin promoter-eGFP reporter, imaging; reporter expression induced with tamoxifen; inhibition, % at 2 µM; actives 0.9% (n = 130,000);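 active = inhibition above the mean plus 3 SD, with well images judged a real hit on visual review, cut at about 60% in these data, passing the limit was not always enough; inconclusive = inhibition over the cutoff but images rejected on review; inactive = inhibition not above the cutoff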
Insulin prom up = MIN6 insulin promoter up-regulation; MIN6 insulin promoter-GFP reporter, high-content imaging; active compounds read high; actives 0.3% (n = 190,000); AID 1625; z-score at 5 µM;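 active = z-score above 3 at 5 µM with at least 500 cells counted in the well; inconclusive = wells under 500 cells, flagged as cytotoxic or low count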
The depositor's hits bear a star; i = inactive; u = inconclusive; x = no result given.

SMILES	HSV augment	HMGR II inh	INS promoter inh	Insulin prom up
CCOC(=O)/C=C/C(=O)OCC(=O)Nc1cccc(Br)c1	i	-2	x	0.29
CCCC(=O)N=C1SC2CS(=O)(=O)CC2N1c1ccc(-c2nc3ccc(C)cc3s2)cc1 (centres undefined)	i	-4	x	1.3
COc1ccc(C)cc1NC(=O)CC(O)(C(F)(F)F)C(F)(F)F	i	1	x	-0.61
O=C(NNC(=O)C(O)(c1ccccc1)c1ccccc1)C1CC1	i	11*	x	0.86
Cc1ncc(CN2CCC(CO)(Cc3ccccc3)CC2)s1	i	-2	x	-0.43
Cn1cccc1Cc1nnc(SCC(=O)N2CCCCCC2)n1-c1ccc(F)cc1	i	-7	x	-0.12
O=C(NN1C(=O)C2C3CCC(O3)C2C1=O)c1ccco1 (centres undefined)	i	-3	17	0.35
O=C(CSc1nnc2ccccn12)NNC(=O)c1ccc(F)cc1	i	-6	x	-1.5
Cc1ccc(SCC(=O)NCC(C)C)cc1	i	-1	x	0.86
C=CCC1C=C(C)CC(CC=C)N1 (centres undefined)	i	13*	-21	2.8
Cc1ccc(SCC2=NN(c3nc(C)cc(C)n3)C(=O)C2)cc1	i	-4	67*	0.03
CCC(=O)c1c(NC(C)C)cc(C)oc1=O	i	-3	x	1.4
O=[N+]([O-])c1ccc(N2CCCCC2)c(-c2nn[nH]n2)c1	i	14*	17	0.49
Cc1cc(N)n(-c2nc3ccccc3s2)n1	i	9.6*	63	-0.18
CCOc1ccc(NC(=O)CC2C(=O)N(c3cccc(OC)c3)C(=O)N2CCOC)cc1 (centres undefined)	i	x	x	0.53
O=C(c1ccc([N+](=O)[O-])cc1)N1CCSC1c1ccccc1Cl (centres undefined)	i	11*	-6	0.09
COc1ccc(OC)c(C(=O)c2ccccc2)c1	i	-4	81*	x
CN(CCc1ccccn1)c1ncnc2[nH]ncc12	i	-1	75*	0.16
O=C(/C=C/Nc1ccc(Br)cc1F)c1ccco1	i	9.8*	59	0.06
CC(=O)C1CCC2C3CCC4=CC(=O)CC[C@]4(C)[C@@]3(F)C(O)C[C@]12C (some centres undefined)	i	x	x	-1.4
CCN(Cc1nc2ccccc2c(=O)[nH]1)Cc1nc2cc(OC)c(OC)cc2c(=O)[nH]1	i	-7	0	-0.09
Nc1ccc(-c2nc3nc(N)nc(N)c3nc2-c2ccc(N)cc2)cc1	i	x	x	4.9*
COc1ccc(C(=O)NC(C(=O)NCC(=O)Nc2c(C)cccc2C)C(C)C)cc1 (centres undefined)	i	-1	-30	-0.23
CCc1nnc(NC(=O)CSc2nc(C)c3c(c2C#N)CCCC3)s1	i	-1	85*	-0.98
CN1c2ccccc2-c2nc3ccccc3n2C1c1cccs1 (centres undefined)	i	4	-11	-0.11
SMILES	HSV augment	HMGR II inh	INS promoter inh	Insulin prom up
O=C(O)c1cc(-c2ccc(N3CCOCC3)cc2)nn1-c1ccccc1Cl	i	21*	-53	0.73
Cc1nc2ncnn2c(C)c1C/C=C/c1ccccc1	i	0	x	-1.7
C/C=C/CSc1nc2c(c(=O)[nH]c(=O)n2C)n1CCC	i	-1	82*	0.27
COc1ccc(CCNC(=O)CSc2ccc(-c3cccs3)nn2)cc1OC	i	-6	38	-0.15
CCCCSc1ncc(C(=O)OCC)c(N)n1	i	-3	80*	x
S=c1[nH]c(-c2ccccc2)cn1/N=C/c1ccncc1	i	x	x	-0.31
CCCc1noc2c1C(c1cc(Br)ccc1F)C(C#N)=C(N)N2 (centres undefined)	i	-1	x	-0.33
CCOC(=O)Cc1cc(=O)[nH]c(/N=C(\N)Nc2ccc(C)c(C)c2)n1	i	-1	13	-0.17
Cc1c(C(=O)N2CCc3ccccc32)cnn1C	i	11*	0	-0.03
Cc1noc(C)c1S(=O)(=O)N1CCC(C(=O)N2CCN(C3CCCC3)CC2)CC1	x	-3	x	3*
CCc1nnc2c3cnn(-c4ccccc4)c3ncn12	i	0	78*	1.2
COc1ccc2cc3cc(C(=O)NCc4ccco4)oc3nc2c1	i	-2	0	-0.64
O=C(Oc1ccc2c(=O)c(Cl)coc2c1)c1ccncc1	i	-7	82*	-0.11
O=C(O)C1CCC(CNCc2ccccc2Cl)CC1 (centres undefined)	i	3	x	-0.26
Cc1noc(C)c1S(=O)(=O)N1CCC(C(=O)N2CCN(c3ccc(F)cc3)CC2)CC1	i	5	39	-1
Cc1ccccc1NCC(=O)N/N=C/c1c[nH]c2ccccc12	i	1	x	4*
O=C(CSc1nnc(-c2ccncc2)n1Cc1ccccc1)NC1CCCCC1	i	x	x	0.17
CCc1nnc(NC(=O)CSc2nnc(Cc3ccccc3)n2-c2ccccc2)s1	i	-1	82*	0.46
CCOC(=O)Nc1ccc2c(c1)N(C(=O)N1CCN(C)CC1)c1ccccc1CC2	i	13*	x	-0.06
CCN(Cc1cc(=O)n2cc(Cl)c(C)c(Cl)c2n1)Cc1nc2ccccc2c(=O)[nH]1	i	10*	0	0.22
CCCCNC(=S)NC(C)(C)CO	i	-4	x	-0.21
CC(C)OC(=O)c1c2c(n3ccccc13)C(=O)c1ccccc1C2=O	u	-8	x	12*
Cc1ccc(N2CC(O)=C(c3ccccc3)C2=N)cc1	i	0	73*	-0.86
O=C(O)c1cc(-c2ccc(N3CCOCC3)cc2)nn1-c1ccc(F)cc1F	i	-12	x	-1
Cc1cccc2sc(NC(=O)C3CCCN(S(=O)(=O)c4cccc5nonc45)C3)nc12 (centres undefined)	i	5	-9	6.6*
SMILES	HSV augment	HMGR II inh	INS promoter inh	Insulin prom up
COc1ccc(Cl)cc1NC(=O)CN(c1ccccc1)S(=O)(=O)N(C)C	i	17*	13	-0.5
CCOC(=O)Nc1ccc2c(c1)N(C(=O)CCN1CCN(C)CC1)c1ccccc1S2	i	-1	3	0.75
O=C(CS(=O)(=O)c1ccccc1)Nc1nc(-c2ccc(F)cc2)cs1	i	9	75*	-0.21
CC1(C)CN2C(=O)c3ccccc3C2(C)S1 (centres undefined)	i	-4	-13	-0.34
Nn1c(SCC(=O)Nc2ccc3c(c2)OCO3)nnc1C1CC1	i	0	37	-0.19
CCCCn1cnc2c([nH]c3ccccc32)c1=O	i	-2	82*	-0.69
COc1ccc(NC(=O)CSc2nc(C)c3c(c2C#N)CCCC3)cc1	i	-3	-15	-0.06
Cc1ccc(N(C(=O)c2cccs2)C2C=CS(=O)(=O)C2)cc1 (centres undefined)	i	-6	x	0.67
Cc1cc2cccc(C)c2nc1SCC(=O)NNC(=O)c1ccco1	i	14*	7	-0.76
Cc1c(/C=C/C(=O)c2ccc(Cl)s2)cnn1C	i	-5	75*	x
CC(C)C(NC(=O)c1ccccc1F)C(=O)NCCc1ccccn1 (centres undefined)	i	-1	-100	2
O=C(O)CCCN1C(=O)/C(=C/c2ccc(-c3nc4ccccc4s3)o2)SC1=S	x	-10	0	0.77
O=C(Nc1ccccc1)c1nsnc1C(=O)Nc1ccccc1	i	-8	x	-0.08
O=C(O)CCC(=O)Nc1ccc(C(=O)OCC(=O)c2ccc(Cl)cc2Cl)cc1	i	-4	47	x
